High-throughput results from PubChem.
BAZ2B inh: inhibitors of human BAZ2B bromodomain; Q9UIF8; AlphaScreen BAZ2B-H3K14Ac peptide displacement; Potency, µM (highest dose often 114 µM), for the others: top-dose activity change, negative = inhibition, hits mostly inhibitors; hit rate 4.4% among 360,000; AID 504333; also: % is scaled to controls: 0 for no effect and ±100 for the full control effect; nearly all actives have a fitted effect of over 60% in size
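AlphaScreen luminescence quantifies BAZ2B engagement of H3K14Ac peptide; the protein and biotinylated peptide are both at 50 nM final, buffer PBS pH 7.4 with 0.01% Tween-20, all steps at room temperature.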
JMJD2A Tudor: inhibitors of human JMJD2A Tudor domain; O75164; AlphaScreen JMJD2A-Tudor / H3K4me3 peptide binding; Potency, µM (top dose mostly 114 µM), for the others: at the top dose activity change, negative = inhibition, hits mostly inhibitors; hit rate 4.4% among 390,000; also: % is scaled to controls: 0 for no effect and ±100 for the full control effect; nearly all actives have a fitted effect of over 50% in size
HP1b binding inh: HP1-beta chromodomain-methylated histone interaction inhibition. P83916. AlphaScreen HP1-beta / biotin-H3K9me3 peptide binding. Potency, µM (highest dose often 114 µM), for the others: at the highest dose activity change, negative = inhibition, most hits filed as inhibitors. hit rate 0.56% among 390,000. AID 540317; also: nearly all actives have a fitted effect of over 70% in size
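Compound inhibition of the preformed complex between 50 nM HP1-beta and 50 nM biotinylated H3K9me3 peptide was read by AlphaScreen. Buffer was PBS pH 7.4 with 0.01% Tween-20. Incubations ran 30 min at room temperature, with 10 ug/mL donor/acceptor beads.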
GLS inh: inhibitors of human glutaminase (GLS). hit rate 0.21% among 410,000. Potency, µM (series often up to 45.5 µM), without a hit: top-dose activity change, negative = inhibition, actives largely listed as inhibitors. GLS enzymatic activity, qHTS titration. AID 624170; also: % is scaled to controls: 0 for no effect and ±100 for the full control effect
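Assay buffer: 45 mM KH2PO4 pH 8.2, 0.02% Tween-20. hKGA acts on L-glutamine (1 mM solution added); product glutamate is reported by an oxidase/peroxidase Amplex Red coupling, with fluorescence taken at baseline and 30 min.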
L3MBTL1 block: blocks human L3MBTL1 | Potency, µM (highest dose often 57.1 µM), for the others: at the top dose activity, negative = inhibition, usual class: inhibitors | Q9Y468 | AlphaScreen L3MBTL1–H3K9me1 peptide binding | hit rate 0.66% among 230,000 | AID 485360; also: % is scaled to controls: 0 for no effect and ±100 for the full control effect; nearly all actives have a fitted effect of over 60% in size
Target sequence (Q9Y468 whole entry, looked up): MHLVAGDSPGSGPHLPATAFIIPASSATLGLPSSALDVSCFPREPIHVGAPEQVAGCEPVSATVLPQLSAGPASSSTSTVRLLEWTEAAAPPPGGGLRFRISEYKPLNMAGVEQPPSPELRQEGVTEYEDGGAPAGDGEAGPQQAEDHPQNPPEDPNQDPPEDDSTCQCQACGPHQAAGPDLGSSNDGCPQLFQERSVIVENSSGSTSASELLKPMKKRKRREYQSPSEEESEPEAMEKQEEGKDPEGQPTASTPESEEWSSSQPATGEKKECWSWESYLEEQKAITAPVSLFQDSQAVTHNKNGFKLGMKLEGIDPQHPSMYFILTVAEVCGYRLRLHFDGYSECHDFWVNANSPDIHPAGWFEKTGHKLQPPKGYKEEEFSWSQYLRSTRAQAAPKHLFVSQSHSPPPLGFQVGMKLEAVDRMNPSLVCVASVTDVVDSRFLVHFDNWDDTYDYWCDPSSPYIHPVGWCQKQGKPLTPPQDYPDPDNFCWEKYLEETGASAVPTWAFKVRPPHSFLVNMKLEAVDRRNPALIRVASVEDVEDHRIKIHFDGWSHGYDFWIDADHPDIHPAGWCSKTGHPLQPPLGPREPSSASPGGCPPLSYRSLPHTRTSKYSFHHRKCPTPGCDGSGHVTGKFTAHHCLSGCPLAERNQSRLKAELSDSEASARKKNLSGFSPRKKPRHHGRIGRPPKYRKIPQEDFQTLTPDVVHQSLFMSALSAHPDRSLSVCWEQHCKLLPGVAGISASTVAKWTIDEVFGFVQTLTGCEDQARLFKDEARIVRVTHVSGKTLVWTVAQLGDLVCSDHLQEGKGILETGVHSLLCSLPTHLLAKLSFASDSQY
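Read-out is AlphaScreen signal from streptavidin donor and nickel chelate acceptor beads (10 ug/mL final each) bridging L3MBTL1 (50 nM) and biotinylated K9-monomethylated H3(1-15) peptide (75 nM), after 30 min compound exposure at room temperature.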
G9a inh: inhibitors of human histone lysine methyltransferase G9a; Potency, µM (titrated, usually from 102 µM), for the others: at the top dose activity, negative = inhibition, actives largely listed as inhibitors; hit rate 8.8% among 350,000; AID 504332; G9a H3K9 monomethylation, AlphaScreen, 2 h; also: % is scaled to controls: 0 for no effect and ±100 for the full control effect; nearly all actives have a fitted effect of over 75% in size
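Quantitative HTS format: methyltransferase activity on a biotin-tagged H3K9 peptide is measured by AlphaScreen, using a rabbit anti-monomethyl-H3K9 antibody with streptavidin donor and anti-IgG acceptor beads. Final levels are 20 nM enzyme, 500 nM peptide, 20 uM SAM; 2 h RT.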
* marks the source's active call; other numbers are inactive results; ! = not active in a repeat; [ ] = dose if it differs, or a comment. This is a sample that favours compounds with a hit; in the whole collection about 10% have one here. Calls follow the shape of the dose curve; as a rule, active = well fitted curve in the direction sought with a large enough effect; inconclusive = small, poorly fitted or top-dose-only effect, or another doubt; inactive = no such curve, though single readings can be large; an effect the other way counts as inactive or inconclusive. Potency is read from the fitted curve at half-maximal effect.

What do the screens show for `COc1ccc(N2CCN(C(=O)C3CCCN(S(=O)(=O)c4ccc5c(c4)CCCN5C(C)=O)C3)CC2)cc1` (stereo not drawn)?
BAZ2B inh: inconclusive; JMJD2A Tudor: inconclusive; HP1b binding inh: 4.9%[57 µM]; GLS inh: 21.7%; G9a inh: inconclusive

How did NC(=O)c1cn(C2CCCCC2)c2ccccc2c1=O do in these assays?
BAZ2B inh: -8.7%; JMJD2A Tudor: -0.7%; HP1b binding inh: 36.1%; GLS inh: -5.4%; G9a inh: 14.2%

How did Cc1ccc(N2C(=O)NC(=O)/C(=C\c3ccoc3)C2=O)cc1 do in these assays?
BAZ2B inh: inconclusive; JMJD2A Tudor: -18.2%; HP1b binding inh: 16.3%; GLS inh: -8.4%; L3MBTL1 block: inconclusive; G9a inh: 44.7µM*

What do the screens show for `COc1ccc(OC)c(N2C(=O)NC(=O)C(CCc3ccncc3)(CCc3ccncc3)C2=O)c1`?
BAZ2B inh: 2.4%; JMJD2A Tudor: -9.9%; HP1b binding inh: 25.0%; GLS inh: -3.0%; L3MBTL1 block: -1.6%; G9a inh: inconclusive

How did Nc1nc(N)c2nc(CNc3ccc(C(=O)NC(CCC(=O)O)C(=O)O)cc3)cnc2n1 (stereo not drawn) do in these assays?
BAZ2B inh: -34.5%; GLS inh: -0.1%; L3MBTL1 block: 3.0%; G9a inh: 2.67µM*!

How did Cc1ccc(C2N(c3cc(C)on3)C(=O)C3CCCN32)cc1 (stereo not drawn) do in these assays?
BAZ2B inh: -34.6%; JMJD2A Tudor: -30.5%[57.1 µM]; HP1b binding inh: 25.4%; GLS inh: 0.1%; L3MBTL1 block: 5.6%; G9a inh: 35.5µM*

What do the screens show for `O=[N+]([O-])/C=C/c1ccc2c(c1)OCO2`?
G9a inh: 2.12µM*

How did NC(=O)c1ccc(N=Cc2c(O)n(Cc3ccco3)c(=O)[nH]c2=O)cc1 do in these assays?
BAZ2B inh: inconclusive; JMJD2A Tudor: inconclusive; HP1b binding inh: 119.3%; GLS inh: inconclusive; G9a inh: 39.8µM*

How did CCCCCCC(=O)N/N=C/c1c(O)n(CCCC)c(=S)[nH]c1=O do in these assays?
BAZ2B inh: -10.8%; JMJD2A Tudor: -24.1%; HP1b binding inh: 39.7%; GLS inh: 25.5%; L3MBTL1 block: 1.6%; G9a inh: -19.8%

Results for COc1cc([C@H]2c3cc4c(cc3[C@@H](O)[C@@H]3COC(=O)[C@H]23)OCO4)cc(OC)c1OC ?
G9a inh: 17.9%[21.5 µM]

What do the screens show for `O=C1NC(=O)N(c2cccc(F)c2)C(=O)/C1=C/c1ccc(N2CCOCC2)cc1`?
BAZ2B inh: -6.5%; JMJD2A Tudor: -8.6%; HP1b binding inh: 46.8%; GLS inh: -10.3%; L3MBTL1 block: 3.2%

What do the screens show for `CCN(CC)c1ccc(NC(=O)c2cccc(C)c2)cc1S(=O)(=O)Nc1ccccc1OC`?
BAZ2B inh: -36.9%; JMJD2A Tudor: inconclusive; HP1b binding inh: inconclusive; GLS inh: 1.4%; L3MBTL1 block: 0.6%; G9a inh: 3.55µM*

Results for CC(C)CCC(=O)OC1CCC2C3CCC4=CC(=O)CC[C@]4(C)C3CC[C@]12C (stereo partly drawn) ?
GLS inh: 4.8%

How did Nc1nc(O)c(-c2ccccc2)o1 do in these assays?
GLS inh: 0.5%; G9a inh: -5.3%[12.7 µM]

What do the screens show for `Cc1ccc(-c2cn3c(=S)[nH]nc3s2)cc1`?
BAZ2B inh: 79.4µM*; JMJD2A Tudor: 0.708µM*; HP1b binding inh: 70.8µM*; GLS inh: -22.1%; L3MBTL1 block: 4.6%; G9a inh: 1µM*

Results for Cc1cc(C)cc(C(=O)OC2CC3CCC(C2)N3C)c1 (stereo not drawn) ?
GLS inh: 0.8%; G9a inh: inconclusive

How did COc1ccc(OC)c(N2C(=O)NC(=O)/C(=C/c3ccc([N+](=O)[O-])s3)C2=O)c1 do in these assays?
BAZ2B inh: 39.8µM*; JMJD2A Tudor: 28.2µM*; HP1b binding inh: 31.6µM*; GLS inh: -37.7%; G9a inh: 11.2µM*

What do the screens show for `CC(C)(COC(=O)C(c1ccccc1)c1ccccc1)CN1CCOCC1`?
JMJD2A Tudor: 106.3%; HP1b binding inh: 81.9%; GLS inh: -7.4%

What do the screens show for `Oc1ccc(CC2CC3CCN2CC3)cc1O` (stereo not drawn)?
BAZ2B inh: -2.3%; JMJD2A Tudor: 28.2µM*; HP1b binding inh: -29.6%; GLS inh: -5.9%; L3MBTL1 block: -2.1%; G9a inh: inconclusive

What do the screens show for `COc1cc(N2CCOCC2)ccc1/C=C1\C(=O)NC(=O)N(Cc2ccc3c(c2)OCO3)C1=O`?
BAZ2B inh: inconclusive; JMJD2A Tudor: -31.4%; HP1b binding inh: -10.3%; GLS inh: 98.1%; G9a inh: 39.8µM*

How did C=CCN1C(=O)/C(=C/c2ccc3c(c2)CCCN3CCC)C(=O)NC1=S do in these assays?
BAZ2B inh: 44.7µM*; JMJD2A Tudor: 56.2µM*; HP1b binding inh: inconclusive; GLS inh: 1.5%; L3MBTL1 block: -14.8%; G9a inh: 14.1µM*

Results for CN1CCN(c2ccc(Cl)cc2N)CC1 ?
BAZ2B inh: 7.4%; JMJD2A Tudor: -5.4%; HP1b binding inh: 44.9%; GLS inh: 26.3%; L3MBTL1 block: 2.8%; G9a inh: 10.9%[0.501 µM]

Results for C#CCN1CC(=O)N(COC(=O)[C@@H]2[C@@H](C=C(C)C)C2(C)C)C1=O ?
GLS inh: 0.4%; G9a inh: 35.3%[59 µM]

Results for Nc1nc(/C(=C/CC(=O)O)C(=O)NC2C(=O)N3C(C(=O)O)=CCSC23)cs1 (stereo not drawn) ?
GLS inh: 25.1µM*; G9a inh: -9.7%[2.33 µM]

Results for CNc1ccc(C(=O)CC(O)CCC(C)C2OC(=O)CC(O)CC(=O)CC(O)CC(O)CC(O)CC(O)CC3(O)CC(O)C(C(=O)OC)C(CC(O[C@@H]4OC(C)C(O)C(N)C4O)/C=C/C=C/C=C/C=C/C=C/C=C/C=C/C2C)O3)cc1 (stereo partly drawn) ?
GLS inh: 4.4%; G9a inh: 7.3%[2.33 µM]

How did CN(C)/C=C1/C(=O)NC(=O)N(CCNc2ncc(C(F)(F)F)cc2Cl)C1=O do in these assays?
BAZ2B inh: inconclusive; JMJD2A Tudor: -28.2%; HP1b binding inh: -10.0%; GLS inh: 23.6%; L3MBTL1 block: -9.4%; G9a inh: 44.7µM*

What do the screens show for `Cn1c(O)c(/C=N/NC(=O)c2ccncc2)c(=O)[nH]c1=S`?
BAZ2B inh: 17.8%; JMJD2A Tudor: 79.4µM*; HP1b binding inh: 55.9%; GLS inh: 14.9%; L3MBTL1 block: 8.1%

How did CCc1nc(SC)ncc1C(=O)Nc1ccc(Cl)cc1C(=O)c1ccccc1 do in these assays?
BAZ2B inh: -1.4%; JMJD2A Tudor: -18.2%; HP1b binding inh: 28.4%; GLS inh: -5.6%; G9a inh: -1.1%[59 µM]

How did NC(=O)CNC(=O)[C@H](Cc1ccccc1)NC(=O)[C@H](CCCN=C(N)N)NC(=O)[C@@H](N)Cc1ccc(O)cc1 do in these assays?
G9a inh: 36.6%[59 µM]
